Hits are enriched below; roughly 3.7% of the tested compounds scored in any of these assays.
ERa coact inh: blocks coactivator binding to human estrogen receptor alpha; TR-FRET ER-alpha LBD / SRC-1 peptide, estradiol-bound; inhibition, % at 25.6 µM; 1.7% of 86,000 active; in the data active = inhibition above about 50%
ERb SRC1 inh: blocks coactivator binding to human estrogen receptor beta | Q92731 | TR-FRET ER-beta LBD / SRC1-Cy5 peptide binding; receptor agonist-loaded with 1 µM estradiol | inhibition, % at 25.6 µM | 1.3% of 86,000 active;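 active = compounds whose percent inhibition of the receptor-coactivator binding signal exceeds about 50% in the single-dose screen, limit read from the data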
ERa SRC1 pot: ER-alpha (human) coactivator binding potentiation; TR-FRET ERalpha-LBD/SRC-Cy5 coactivator binding, 2 h; 100 = basal binding, no effect; 1.3% of 86,000 active; AID 639; coactivator binding (% of control), % at 25.6 µM; P03372; in the data active = activity above about 200%;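 also: binding measured in presence of low estradiol as agonist stimulus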
Smad3 FoxH1 inh: Smad3 (human) transcription factor binding inhibition; AID 630; P84022; 0.29% of 88,000 active; inhibition, % at 25 µM; TR-FRET Smad3/Dy647-FoxH1 peptide binding, europium anti-His;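 active = compounds that reduce the energy-transfer binding signal between the protein and its labelled peptide by more than half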
Target sequence (P84022 whole entry, looked up): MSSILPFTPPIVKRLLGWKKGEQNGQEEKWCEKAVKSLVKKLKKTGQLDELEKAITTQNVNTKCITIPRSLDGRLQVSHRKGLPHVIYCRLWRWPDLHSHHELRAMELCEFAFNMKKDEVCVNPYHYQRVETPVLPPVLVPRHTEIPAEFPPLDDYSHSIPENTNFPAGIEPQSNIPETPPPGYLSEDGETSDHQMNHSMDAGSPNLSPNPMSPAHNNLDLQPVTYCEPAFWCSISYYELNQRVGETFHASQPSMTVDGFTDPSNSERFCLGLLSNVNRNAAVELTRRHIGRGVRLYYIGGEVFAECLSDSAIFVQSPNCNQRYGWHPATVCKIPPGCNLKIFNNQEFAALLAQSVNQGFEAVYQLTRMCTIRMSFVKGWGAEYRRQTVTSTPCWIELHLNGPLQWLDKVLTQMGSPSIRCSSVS
Hits are given with their value; . = inactive; / = not tested or not shown; [ ] = another dose, or the depositor's remark.

SMILES	ERa coact inh	ERb SRC1 inh	ERa SRC1 pot	Smad3 FoxH1 inh
Cc1ccccc1NC(=O)CSc1nc(N)c(C#N)c(-c2cccs2)c1C#N	.	51[fluorescence artefact?]	319[fluorescence artefact?]	.
CCC(CC)C(=O)NCCc1cc2c(C)ccc(C)c2[nH]c1=O	54.4[fluorescence artefact?]	.	.	.
CCc1cc2ccc(OC)cc2nc1SCC(=O)Nc1cc(C)on1	.	.	204.9	.
CCOc1nc(-c2ccc(OC)cc2)ccc1-c1noc(-c2ccncc2)n1	76.2	.	.	.
O=C1NCCCC2c3cc(O)c4ccccc4c3OC12N1CCCCC1 (stereo unspecified)	.	55	.	.
COc1ccc(C(=O)CSc2nnc(-c3ccc(C)cc3)o2)cc1	51[fluorescence artefact?]	.	.	.
CCCNCC1COc2ccccc2O1 (stereo unspecified)	84.3[fluorescence artefact?]	80.4	.	.
CC(C)CCOC(=O)C1C(c2ccccc2)C(C(=O)O)C1c1ccccc1 (stereo unspecified)	.	.	.	.
O=C(COC(=O)c1ccncc1)Nc1cc(Cl)c(Cl)cc1Cl	.	.	.	.
COc1ccc(-c2nnc(SCC(=O)N3CCCC3)o2)cc1OC	.	.	.	.
O=C(Cc1cccs1)Nc1ccc(-c2nnn(CC(=O)N3CCOCC3)n2)cc1	95.7[fluorescence artefact?]	93.1	.	.
O=C(NC1CCCCC1)c1noc2c1CCCCC2	50.4[fluorescence artefact?]	61.3[fluorescence artefact?]	.	.
CCc1ccc(NC(=O)c2noc3c2CCC3)cc1	81.5	76.5	.	.
C[C@H]1CN(CCO)CCN1c1ccccc1	/	/	/	.
CC(=NCC(=O)O)c1ccccc1	/	/	/	.
CCCCn1cnc2c(c(CC#N)nn2-c2ccccc2)c1=N	/	/	/	.
Cc1cc(NC(=O)CSc2nc(C3CC3)nc3sc(C)c(C)c23)no1	.	.	.	.
CCOc1nc(C)ccc1-c1noc(C)n1	.	.	.	.
O=C(COC(=O)CN1C(=O)c2ccccc2C1=O)Nc1ncc(Cl)cc1Cl	60[fluorescence artefact?]	56	.	.
CCN(C(=O)CN1CCCc2ccccc21)c1c(N)n(Cc2ccccc2)c(=O)[nH]c1=O	.	80[fluorescence artefact?]	.	.
Cn1cc(SCC(N)=O)c2ccccc21	.	.	.	.
Cc1ccc(NC(=O)c2c(O)c3ccccc3n(C)c2=O)nc1	.	.	.	.
COc1ccc(CC(=O)Nc2ccc(-c3noc(-c4cc(OC)c(OC)c(OC)c4)n3)cc2)cc1	.	.	.	.
Cc1ccc(S(=O)(=O)C2(C(=O)NC3CCCC3)CC2)cc1	.	.	.	.
CSc1nc(SCC(=O)NCc2ccco2)c2c3c(sc2n1)CN(C)CC3	52[fluorescence artefact?]	.	.	.
SMILES	ERa coact inh	ERb SRC1 inh	ERa SRC1 pot	Smad3 FoxH1 inh
S=C(Nc1ccc(N2CCOCC2)cc1)Nc1ccc2nc(-c3ccco3)c(-c3ccco3)nc2c1	68[fluorescence artefact?]	89[fluorescence artefact?]	.	.
CCc1nnc(NC(=O)CSc2ncnc3c2oc2ccccc23)s1	.	.	238[fluorescence artefact?]	.
CC(=O)c1sc(N2C(=O)c3oc4ccccc4c(=O)c3C2c2ccc(C)o2)nc1C (stereo unspecified)	64	.	.	.
O=C(CSc1ncnc2c1oc1ccccc12)Nc1cccc(C(F)(F)F)c1	.	.	.	.
CCN(CC)c1ccc2cc(-c3nnc(-c4ccc(Br)cc4)o3)c(=O)oc2c1	.	.	209.6	.
O=C(CSc1ncnc2c1oc1ccccc12)Nc1nc2ccccc2s1	.	.	.	.
COc1ccc2nc(SCC(=O)N3CCN(c4ccccc4F)CC3)c(C#N)cc2c1	.	.	.	.
COc1ccc2nc(-c3ccco3)c(-c3ccco3)nc2c1	97.1[fluorescence artefact?]	98.1[fluorescence artefact?]	.	.
COc1cccc2c1C(=N)c1c(O)c3c(c(O)c1C2=O)C[C@](O)(C(C)=O)C[C@@H]3O[C@@H]1C[C@H](N)[C@@H](O)[C@H](C)O1	/	/	/	.
Nc1ccc(N2CCN(C(=O)c3ccco3)CC2)cc1	84.8[fluorescence artefact?]	55.5[fluorescence artefact?]	.	.
Clc1ccccc1-c1nc(-c2cccnc2)no1	.	.	.	.
N=C1[C@H](O)[C@]2(I)c3ccccc3N3C(=N)[C@H](O)[C@@H]4c5ccccc5N1[C@@H]4[C@@H]32	/	/	/	57
CCOC(=O)CNC(=O)C(Cc1ccccc1)NS(=O)(=O)c1ccc2c(c1)CCC(=O)N2 (stereo unspecified)	.	85.9	.	.
Cc1ccccc1Cn1ccc(NC(=O)c2cnn3c2NC(c2ccccc2)CC3C(F)(F)F)n1 (stereo unspecified)	.	.	.	.
COC(=O)/C(=C\Nc1ccc(Cl)c2ccccc12)c1ncc(C(F)(F)F)cc1Cl	55.0	.	.	.
Fc1ccccc1CSc1ncnc2c1oc1ccccc12	.	.	213[fluorescence artefact?]	.
CCOc1cc(N2CCOCC2)c(OCC)cc1NC(=O)COC(=O)c1cc(C)oc1C	.	.	.	.
CCC1(CC)NC(=O)N(CC(=O)Nc2sc3c(c2C(N)=O)CCC3)C1=O	84	74[fluorescence artefact?]	.	.
COc1ccc(N(CC(=O)Nc2ccccc2C(=O)NCCc2ccccc2)S(C)(=O)=O)cc1OC	.	.	.	.
C[N@@+]1(CC[N@+]2(C)CCC[C@@H]2c2cccnc2)CCC[C@@H]1c1cccnc1	/	/	/	91.4
Cc1ccc(SCC(=O)NC(C)(C)C)cc1	.	.	.	.
CCOc1ccc(Nc2oc(-c3ccccc3Cl)nc2C#N)cc1	70.5	.	.	.
C[C@@H]1CCCN(C[C@@H](O)CN2CCCc3ccccc32)C1	/	/	/	.
CCc1ccc2nc(NC(=O)c3ccc4c(=O)[nH]c(CN5CCOCC5)nc4c3)sc2c1	69.0	.	.	.
CCCCCCN1CC(O)=C(c2nc3ccccc3[nH]2)C1=N	61[fluorescence artefact?]	.	244[fluorescence artefact?]	.
SMILES	ERa coact inh	ERb SRC1 inh	ERa SRC1 pot	Smad3 FoxH1 inh
Cc1noc(C)c1COc1ccc(C(=O)OCC(=O)N2CC(=O)Nc3ccccc32)cc1	.	.	.	.
Cc1cc(NC(=O)CSc2nc(-c3ccc(F)cc3)cs2)no1	.	.	.	.
Cc1cc(OCc2nc(N)nc(N)c2-c2ccc(Cl)c(Cl)c2)ccc1[N+](=O)[O-]	/	/	/	55.8
COc1cccc2c1[C@H](CO)N1[C@H](C#N)[C@H]3C[C@@H](C(=O)O)[C@@H]([C@@H]1C2)N3C	/	/	/	.
O=C(COC(=O)CCCN1C(=O)c2ccccc2C1=O)Nc1ncc(Cl)cc1Cl	69[fluorescence artefact?]	58[fluorescence artefact?]	.	.
O=C(CN(c1ccc(F)cc1)S(=O)(=O)c1ccc2c(c1)OCCO2)Nc1ccccc1	.	.	.	.
COc1ccc(CNC(=O)c2cc(-c3ccco3)on2)cc1	.	.	.	.
COC(=O)c1ccccc1NC(=O)c1cc(-c2cccs2)on1	.	.	251.3[fluorescence artefact?]	.
COc1ccccc1OCCC(=O)OCC(=O)Nc1ncc(Cl)cc1Cl	53.7[fluorescence artefact?]	.	.	.
Cc1ccc(NC(=O)CS(=O)Cc2nc(-c3ccc(C)cc3)oc2C)cc1 (stereo unspecified)	.	.	.	.
C=C(C)Cn1c(C(C)NC(=O)CCC)nc2ccccc21 (stereo unspecified)	.	.	.	.
COc1nc(N)nc2c1ncn2[C@@H]1C[C@H](O)[C@@H](CO)O1	/	/	/	.
Cc1ccc(NC(=O)c2cnc3scc(C)n3c2=O)c(C)c1	50.4[fluorescence artefact?]	.	220.0	.
